Experimental data published in the supplement of paper PMC13380429.

System: Vero E6 infected with SARS-CoV-2
Assay: inhibition of SARS-CoV-2 cytopathic effect; higher = more antiviral protection, active = above 15
Details: 48 h

Measured: inhibition of SARS-CoV-2 cytopathic effect

O=C(CN1C2=NCCN2c2ccccc21)c1ccc(-c2ccccc2)cc1
inactive: 1 nM -0.77% | 8.33 nM 3.75% | 100 nM 1.71% | 833.33 nM -0.84% | 10000 nM 14.8%

CC(=C(CCO)SSCC1CCCO1)N(C=O)Cc1cnc(C)nc1N (stereo in doubt) [fursultiamine]
inactive: 1 nM 2.52% | 8.33 nM 0.44% | 100 nM 2.45% | 833.33 nM -1.75% | 10000 nM -2.11%

C[N+](C)(C)CC(=O)O [betaine]
inactive: 1 nM -1.71% | 8.33 nM -0.6% | 100 nM 0.16% | 833.33 nM 1.31% | 10000 nM -1.65%
